Active and inactive are the calls of the source. The calls were made as follows: active = hit-call score of the fitted dose curve at least 0.9, where 1 is the maximum; inactive = score below 0.9.
Key:
[1] = ATG_GLI_CIS: Attagene CIS-FACTORIAL HepG2 Assay for human Zinc Finger Protein GLI1 (AID 2282945); conditions: HepG2, Attagene cis-factorial reporter mRNA, GLI element; actives raise or lower the signal
Summary of the method: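 Bidirectional curve fits relative to DMSO, using reporter mRNA levels from RT-PCR plus capillary electrophoresis. Cells were HepG2 transiently carrying cis-regulated reporter constructs, harvested 24 h after dosing.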

[2] = ATG_ISRE_CIS: Attagene CIS-FACTORIAL HepG2 Assay for human Interferon Regulatory Factor 1 (IRF1) binding to an Interferon-Stimulated Response Element (ISRE) (AID 2282948); conditions: HepG2 ISRE cis-reporter (Attagene), mRNA transcription readout; actives raise or lower the signal
Summary of the method: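 HepG2 cells transiently transfected with multiplexed cis-promoter reporter units; after 24 h compound exposure, reporter mRNA quantified by RT-PCR, FAM labelling, HpaI digestion and capillary electrophoresis. Bidirectional fit versus DMSO baseline.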

[3] = ATG_M_32_CIS: Attagene CIS-FACTORIAL HepG2 Assay for M32 Transcription Factor (Internal Marker) (AID 2282949); conditions: HepG2 Attagene cis-factorial M32 reporter, mRNA; actives raise or lower the signal;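 also: background control marker of the multiplexed CIS panel rather than a real target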
Summary of the method: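 Following 24 h chemical exposure of HepG2 cells transiently expressing cis-promoter reporter constructs, reporter transcript levels were determined by RT-PCR with fluorescent labelling and capillary electrophoresis, then fitted bidirectionally against DMSO.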

[4] = ATG_M_06_CIS: Attagene CIS-FACTORIAL HepG2 Assay for M06 Transcription Factor (Internal Marker) (AID 2282950); conditions: HepG2 Attagene CIS-FACTORIAL M06 internal marker reporter; actives raise or lower the signal
Summary of the method: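 One of many multiplexed endpoints: HepG2 reporter mRNA after 24 h dosing, detected by RT-PCR and capillary electrophoresis fluorescence; gain or loss of signal analysed against DMSO.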

[5] = target: Hypoxia-inducible factor 1-alpha (Homo sapiens) (UniProt Q16665); assay: ATG_HIF1a_CIS: Attagene CIS-FACTORIAL HepG2 Assay for human Hypoxia Inducible Factor 1 (HIF1A) (AID 2282951); conditions: HepG2 Attagene cis-factorial HIF1a reporter transcription; actives raise or lower the signal
Summary of the method: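 HepG2 cells transiently transfected with multiplexed cis-promoter reporter units; reporter mRNA read 24 h after dosing by RT-PCR, 6-FAM primer-extension labelling, HpaI digestion and capillary electrophoresis. Bidirectional fit versus DMSO baseline.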

[6] = target: Hepatocyte nuclear factor 6 (Homo sapiens) (UniProt Q9UBC0); assay: ATG_HNF6_CIS: Attagene CIS-FACTORIAL HepG2 Assay for human Hepatocyte Nuclear Factor 6 (HNF6) (AID 2282952); conditions: HepG2 Attagene cis-factorial HNF6 reporter transcription; actives raise or lower the signal
Summary of the method: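 HepG2 cells transiently transfected with cis-element-driven multiplexed reporter units measuring endogenous transcription factor activity. After 24 h exposure, reporter mRNA quantified by RT-PCR, FAM-labelled fragments and capillary electrophoresis; bidirectional fitting versus DMSO.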

[7] = target: Heat shock factor protein 1 (Homo sapiens) (UniProt Q00613); assay: ATG_HSE_CIS: Attagene CIS-FACTORIAL HepG2 Assay for human Heat Shock Transcription Factor 1 (HSE) (AID 2282953); conditions: HepG2 HSE cis-reporter, Attagene RNA transcription; actives raise or lower the signal
Summary of the method: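 Using HepG2 with transfected cis-driven reporter constructs, compound effects on endogenous factor activity are scored as reporter mRNA change at 24 h. Detection: RT-PCR, HpaI digestion, capillary electrophoresis; bidirectional fitting to DMSO.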

[8] = ATG_MRE_CIS: Attagene CIS-FACTORIAL HepG2 Assay for human Metal Responsive Element (MRE) (AID 2282954); conditions: HepG2 MRE cis-reporter transcription, Attagene multiplex; actives raise or lower the signal
Summary of the method: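 After a 24 h chemical exposure, transiently transfected HepG2 cells yield RNA whose reporter sequences are amplified, FAM-labelled and sized by capillary electrophoresis. Curves are fitted bidirectionally relative to DMSO.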

[9] = ATG_PBREM_CIS: Attagene CIS-FACTORIAL HepG2 Assay for human Phenobarbital-responsive Enhancer Module (PBREM) (AID 2282955); conditions: HepG2 PBREM cis-reporter, Attagene multiplexed transcription; actives raise or lower the signal
Summary of the method: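 HepG2 cells transiently transfected with multiple cis-regulated reporter transcription units; endogenous factor activity at the PBREM element measured as reporter mRNA 24 h after dosing, via RT-PCR and capillary electrophoresis of fluorescent fragments; bidirectional fitting versus DMSO.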

[10] = target: Paired box protein Pax-6 (Homo sapiens) (UniProt P26367); assay: ATG_Pax6_CIS: Attagene CIS-FACTORIAL HepG2 Assay for human Paired Box 6 (PAX6) (AID 2282956); conditions: HepG2 CIS-FACTORIAL PAX6 reporter transcription, RNA readout; actives raise or lower the signal
Summary of the method: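 HepG2 cells transiently transfected with multiplexed cis-promoter reporter units (endogenous TF activity) were dosed for 24 h. Reporter mRNA was quantified by RT-PCR, 6-FAM labeling, HpaI digestion and capillary electrophoresis; bidirectional fitting versus DMSO baseline.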

[11] = ATG_PXRE_CIS: Attagene CIS-FACTORIAL HepG2 Assay for human Pregnane X Receptor Element (PXRE) (AID 2282957); conditions: HepG2 Attagene CIS-FACTORIAL PXRE reporter, mRNA; actives raise or lower the signal
Summary of the method: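 HepG2 cells transiently transfected with cis-element-driven multiplexed reporter units; after 24 h chemical exposure, reporter mRNA measured by RT-PCR, 6-FAM labelling, HpaI digestion and capillary electrophoresis. Bidirectional fitting relative to DMSO.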

[12] = ATG_Sox_CIS: Attagene CIS-FACTORIAL HepG2 Assay for human SRY-box transcription factor (SOX) (AID 2282960); conditions: HepG2 Attagene cis-factorial SOX reporter, mRNA; actives raise or lower the signal
Summary of the method: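 HepG2 cells transiently transfected with cis-element-driven multiple reporter transcription units, dosed 24 h; reporter mRNA measured by RT-PCR, FAM labelling, HpaI digestion and capillary electrophoresis. Bidirectional fit versus DMSO baseline.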

[13] = target: Transcription factor Sp1 (Homo sapiens) (UniProt P08047); assay: ATG_Sp1_CIS: Attagene CIS-FACTORIAL HepG2 Assay for human Specificity Protein 1 (Sp1) (AID 2282961); conditions: HepG2 Sp1 cis-reporter transcription, actives raise or lower the signal
Summary of the method: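 HepG2 cells transiently transfected with multiple reporter transcription units driven by cis-regulatory elements; Sp1-responsive reporter mRNA measured 24 h after dosing by RT-PCR and capillary electrophoresis fluorescence, fitted bidirectionally against DMSO baseline.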

[14] = ATG_SREBP_CIS: Attagene CIS-FACTORIAL HepG2 Assay for human Sterol Regulatory Element Binding (SREBP) (AID 2282962); conditions: HepG2 Attagene cis-factorial SREBP reporter, mRNA; actives raise or lower the signal
Summary of the method: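 HepG2 cells transiently transfected with multiplexed cis-element reporter units report endogenous transcription factor activity. After 24 h of chemical exposure, reporter mRNA was quantified by RT-PCR, 6-FAM labelling, HpaI digestion and capillary electrophoresis; bidirectional fits used DMSO as baseline.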

[15] = target: Signal transducer and activator of transcription 3 (Homo sapiens) (UniProt P40763); assay: ATG_STAT3_CIS: Attagene CIS-FACTORIAL HepG2 Assay for human Signal Transducer and Activator of Transcription 3 (STAT3) (AID 2282963); conditions: HepG2, Attagene cis-factorial STAT3 reporter transcription; actives raise or lower the signal
Summary of the method: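 After a 24 h compound incubation, total RNA from MRTU-transfected HepG2 cells was converted to cDNA and reporter sequences PCR-amplified, labelled and profiled by capillary electrophoresis. Gain and loss of signal were referenced to DMSO.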

[16] = ATG_TA_CIS: Attagene CIS-FACTORIAL HepG2 Assay for human TA Basal Promoter (AID 2282964); conditions: HepG2 Attagene CIS-factorial TA basal promoter reporter; actives raise or lower the signal
Summary of the method: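 Transient MRTU transfection of HepG2 preceded 24 h compound exposure. Reporter mRNA levels were then read by RT-PCR with capillary electrophoresis, and this background-control endpoint was fitted bidirectionally to DMSO.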

[17] = ATG_PPRE_CIS: Attagene CIS-FACTORIAL HepG2 Assay for human Peroxisome Proliferator-activated Response Element (PPRE) (AID 2282958); conditions: HepG2 PPRE cis-element reporter, Attagene transcription factor profiling; actives raise or lower the signal
Summary of the method: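 HepG2 cells transiently transfected with multiplexed cis-element reporter units measure endogenous transcription factor activity. After 24 h compound exposure, reporter mRNA is quantified by RT-PCR, 6-FAM labeling, HpaI digestion and capillary electrophoresis; bidirectional fits are made against DMSO baseline.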

[18] = ATG_RORE_CIS: Attagene CIS-FACTORIAL HepG2 Assay for human RAR-related Orphan Receptor Element (RORE) (AID 2282959); conditions: HepG2 Attagene cis-factorial RORE reporter, mRNA; actives raise or lower the signal
Summary of the method: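 HepG2 cells transiently transfected with multiple cis-element reporter transcription units, exposed to chemical for 24 h. Reporter mRNA quantified by RT-PCR, 6-FAM primer-extension labeling, HpaI digestion and capillary electrophoresis; bidirectional fit versus DMSO baseline.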

Measured: AC50

Signal transducer and activator of transcription 3 (Homo sapiens), sequence (P40763 whole entry, looked up): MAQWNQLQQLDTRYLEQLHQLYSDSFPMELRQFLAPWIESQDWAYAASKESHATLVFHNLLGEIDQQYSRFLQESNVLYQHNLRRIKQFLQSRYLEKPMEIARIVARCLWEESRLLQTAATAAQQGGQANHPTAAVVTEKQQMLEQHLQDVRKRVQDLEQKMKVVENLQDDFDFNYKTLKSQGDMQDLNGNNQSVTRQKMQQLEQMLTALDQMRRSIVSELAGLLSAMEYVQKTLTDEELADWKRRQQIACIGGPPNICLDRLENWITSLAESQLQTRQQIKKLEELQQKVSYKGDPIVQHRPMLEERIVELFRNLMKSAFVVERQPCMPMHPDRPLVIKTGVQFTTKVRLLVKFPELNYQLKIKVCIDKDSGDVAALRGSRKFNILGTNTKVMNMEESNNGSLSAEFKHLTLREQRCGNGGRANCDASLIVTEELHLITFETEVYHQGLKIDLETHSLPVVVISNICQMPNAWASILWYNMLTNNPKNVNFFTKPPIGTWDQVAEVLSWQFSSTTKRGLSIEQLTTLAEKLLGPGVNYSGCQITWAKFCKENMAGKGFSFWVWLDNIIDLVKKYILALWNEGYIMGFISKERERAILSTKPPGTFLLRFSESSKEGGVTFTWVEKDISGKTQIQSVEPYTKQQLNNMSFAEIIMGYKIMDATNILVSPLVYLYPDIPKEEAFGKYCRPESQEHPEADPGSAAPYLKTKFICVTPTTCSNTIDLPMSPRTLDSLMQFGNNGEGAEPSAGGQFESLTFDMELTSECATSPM
Transcription factor Sp1 (Homo sapiens), sequence (P08047 whole entry, looked up): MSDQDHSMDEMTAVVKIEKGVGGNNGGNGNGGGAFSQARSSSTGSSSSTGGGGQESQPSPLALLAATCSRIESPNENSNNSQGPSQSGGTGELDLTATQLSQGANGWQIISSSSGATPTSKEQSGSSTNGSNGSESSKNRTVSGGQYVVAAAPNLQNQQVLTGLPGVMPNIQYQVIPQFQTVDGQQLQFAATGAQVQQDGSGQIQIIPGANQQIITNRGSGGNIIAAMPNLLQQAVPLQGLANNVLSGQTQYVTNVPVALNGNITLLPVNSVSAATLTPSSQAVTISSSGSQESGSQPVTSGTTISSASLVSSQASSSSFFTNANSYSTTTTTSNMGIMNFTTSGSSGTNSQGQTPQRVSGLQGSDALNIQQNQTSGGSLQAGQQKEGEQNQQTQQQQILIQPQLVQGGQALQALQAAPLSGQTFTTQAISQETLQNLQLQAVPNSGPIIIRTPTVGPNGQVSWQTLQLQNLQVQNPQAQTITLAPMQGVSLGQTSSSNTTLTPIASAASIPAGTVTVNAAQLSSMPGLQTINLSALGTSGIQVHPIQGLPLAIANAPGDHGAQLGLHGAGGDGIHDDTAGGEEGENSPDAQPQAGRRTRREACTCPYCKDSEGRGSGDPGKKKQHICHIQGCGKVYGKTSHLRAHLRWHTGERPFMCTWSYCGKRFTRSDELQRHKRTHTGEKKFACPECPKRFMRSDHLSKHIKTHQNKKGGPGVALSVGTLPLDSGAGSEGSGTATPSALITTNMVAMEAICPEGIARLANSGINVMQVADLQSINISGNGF
Hepatocyte nuclear factor 6 (Homo sapiens), sequence (Q9UBC0 whole entry, looked up, the tested form may be a part): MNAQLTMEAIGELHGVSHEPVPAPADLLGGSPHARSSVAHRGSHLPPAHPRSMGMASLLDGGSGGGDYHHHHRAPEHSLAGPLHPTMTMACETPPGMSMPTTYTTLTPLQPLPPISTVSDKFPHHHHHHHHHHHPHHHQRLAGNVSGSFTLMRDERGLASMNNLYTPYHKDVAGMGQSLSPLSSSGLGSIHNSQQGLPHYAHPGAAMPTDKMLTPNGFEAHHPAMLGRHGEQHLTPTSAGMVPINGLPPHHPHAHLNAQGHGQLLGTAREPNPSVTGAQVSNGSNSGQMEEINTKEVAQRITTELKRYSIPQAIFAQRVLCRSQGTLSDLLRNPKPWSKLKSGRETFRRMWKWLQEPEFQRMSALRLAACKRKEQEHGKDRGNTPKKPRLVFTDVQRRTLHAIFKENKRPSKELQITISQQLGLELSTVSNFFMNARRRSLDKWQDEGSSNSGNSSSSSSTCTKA
Hypoxia-inducible factor 1-alpha (Homo sapiens), sequence (Q16665 whole entry, looked up): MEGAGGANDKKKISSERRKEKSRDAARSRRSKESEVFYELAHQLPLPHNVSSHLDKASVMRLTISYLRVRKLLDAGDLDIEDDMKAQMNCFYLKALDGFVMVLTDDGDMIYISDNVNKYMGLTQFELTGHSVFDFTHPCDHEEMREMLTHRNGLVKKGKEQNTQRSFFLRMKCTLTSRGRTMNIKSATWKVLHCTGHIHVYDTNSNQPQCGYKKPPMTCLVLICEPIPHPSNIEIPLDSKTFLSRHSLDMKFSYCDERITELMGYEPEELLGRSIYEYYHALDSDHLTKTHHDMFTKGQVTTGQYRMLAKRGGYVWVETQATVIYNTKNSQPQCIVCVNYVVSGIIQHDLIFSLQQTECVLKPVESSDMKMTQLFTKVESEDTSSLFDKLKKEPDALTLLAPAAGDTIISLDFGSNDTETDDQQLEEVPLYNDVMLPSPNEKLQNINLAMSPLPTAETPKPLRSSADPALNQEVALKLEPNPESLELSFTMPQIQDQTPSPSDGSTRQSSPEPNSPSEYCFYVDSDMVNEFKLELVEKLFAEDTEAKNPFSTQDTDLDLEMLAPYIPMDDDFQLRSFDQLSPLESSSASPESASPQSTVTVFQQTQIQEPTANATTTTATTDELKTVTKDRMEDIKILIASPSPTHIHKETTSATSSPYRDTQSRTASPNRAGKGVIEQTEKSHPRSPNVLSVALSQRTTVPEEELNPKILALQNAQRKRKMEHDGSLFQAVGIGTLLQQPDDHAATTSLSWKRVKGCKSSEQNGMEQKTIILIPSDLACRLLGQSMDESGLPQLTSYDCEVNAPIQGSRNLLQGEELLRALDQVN
Paired box protein Pax-6 (Homo sapiens), sequence (P26367 whole entry, looked up): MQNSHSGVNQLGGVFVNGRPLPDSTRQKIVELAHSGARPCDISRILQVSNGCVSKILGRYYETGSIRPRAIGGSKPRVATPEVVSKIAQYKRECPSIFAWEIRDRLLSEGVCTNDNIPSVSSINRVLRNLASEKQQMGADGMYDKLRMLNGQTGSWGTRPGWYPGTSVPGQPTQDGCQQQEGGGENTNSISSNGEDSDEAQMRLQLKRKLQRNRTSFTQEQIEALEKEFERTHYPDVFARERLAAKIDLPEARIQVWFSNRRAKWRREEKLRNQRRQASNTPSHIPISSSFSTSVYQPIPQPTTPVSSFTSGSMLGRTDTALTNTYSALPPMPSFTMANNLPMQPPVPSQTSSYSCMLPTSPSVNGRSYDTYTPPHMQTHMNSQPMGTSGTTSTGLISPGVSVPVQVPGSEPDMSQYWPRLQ
Heat shock factor protein 1 (Homo sapiens), sequence (Q00613 whole entry, looked up): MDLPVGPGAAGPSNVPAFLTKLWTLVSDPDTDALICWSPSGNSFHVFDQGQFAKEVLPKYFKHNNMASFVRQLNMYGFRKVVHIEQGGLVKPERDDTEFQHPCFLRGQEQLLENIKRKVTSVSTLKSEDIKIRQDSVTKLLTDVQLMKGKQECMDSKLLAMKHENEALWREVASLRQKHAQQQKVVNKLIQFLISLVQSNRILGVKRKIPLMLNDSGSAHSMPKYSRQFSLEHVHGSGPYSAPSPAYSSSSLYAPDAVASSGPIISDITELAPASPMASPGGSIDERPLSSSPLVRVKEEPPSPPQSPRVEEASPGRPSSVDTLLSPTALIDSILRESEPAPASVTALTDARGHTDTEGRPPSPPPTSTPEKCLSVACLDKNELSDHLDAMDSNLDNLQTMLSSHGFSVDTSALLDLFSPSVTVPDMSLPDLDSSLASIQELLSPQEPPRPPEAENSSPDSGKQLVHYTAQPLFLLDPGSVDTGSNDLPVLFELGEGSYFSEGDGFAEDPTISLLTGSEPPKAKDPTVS

COc1ccc(N)c(C)c1
active: [9] 181 µM | [11] 27.3 µM
inactive: [1] | [2] | [3] | [4] | [5] | [6] | [7] | [8] | [10] | [12] | [13] | [14] | [15] | [16]

CCCCCCCCCCO[C@@H]1O[C@H](CO)[C@@H](O)[C@H](O)[C@H]1O
inactive: [1] | [2] | [3] | [4] | [5] | [6] | [7] | [8] | [9] | [10] | [11] | [17] | [12] | [13] | [14] | [15] | [16]

COc1ccc(C(C)=O)cc1
inactive: [1] | [2] | [3] | [4] | [5] | [6] | [7] | [8] | [9] | [10] | [11] | [18] | [12] | [13] | [14] | [15] | [16]

CC1=CCC(C(C)C)=CC1
active: [3] 69.4 µM
inactive: [1] | [2] | [4] | [5] | [6] | [7] | [8] | [9] | [10] | [11] | [13] | [14] | [15] | [16]

Cc1cc(N)n(-c2ccccc2)n1
inactive: [1] | [2] | [3] | [4] | [5] | [6] | [7] | [8] | [9] | [10] | [17] | [18] | [12] | [13] | [15] | [16]
active: [11] 39.5 µM

CCCCOCC(C)OCC(C)O (stereo unspecified)
inactive: [1] | [2] | [3] | [4] | [5] | [6] | [7] | [8] | [9] | [10] | [11] | [12] | [13] | [15] | [16]

CCCCCCCCCOS(=O)(=O)O
active: [17] 24 µM
inactive: [1] | [2] | [3] | [4] | [5] | [6] | [7] | [8] | [9] | [10] | [11] | [12] | [13] | [14] | [15] | [16]

[O-]/[N+](=N\O)c1ccccc1
active: [11] 26.6 µM
inactive: [1] | [2] | [3] | [4] | [5] | [6] | [7] | [8] | [9] | [10] | [12] | [13] | [15] | [16]

CC(=O)CCC=C(C)CCC=C(C)C
active: [11] 6.98 µM
inactive: [1] | [2] | [3] | [4] | [5] | [6] | [7] | [8] | [9] | [10] | [18] | [12] | [13] | [14] | [15] | [16]

CC12CCC(C1)C(C)(C)C2O (stereo unspecified)
inactive: [1] | [2] | [3] | [4] | [5] | [6] | [7] | [8] | [9] | [10] | [11] | [18] | [12] | [13] | [14] | [15] | [16]

CC1=CCC(=C(C)C)CC1
inactive: [1] | [2] | [3] | [4] | [5] | [6] | [7] | [8] | [9] | [10] | [12] | [13] | [14] | [15] | [16]
active: [11] 5.48 µM

CC(CO)c1ccccc1 (stereo unspecified)
inactive: [1] | [2] | [3] | [4] | [5] | [6] | [7] | [8] | [9] | [10] | [11] | [12] | [13] | [14] | [15] | [16]

CCC(C)COC(=O)CC(C)C (stereo unspecified)
inactive: [1] | [2] | [3] | [4] | [5] | [6] | [7] | [8] | [9] | [10] | [11] | [12] | [13] | [14] | [15] | [16]
